We go through 40 compounds from PubChem BioAssay (Tox21).

Molecules are shown by their SMILES. Results filed as inconclusive are left out. Entries that show only a call come without a potency. Where a structure was tested more than once in an assay, its records may differ in their call. The source made the active and inactive calls. The call rests on the fitted dose curve; in most records, active means well fitted cell-killing curve with a large enough effect in the repeat runs; inconclusive means weak or mixed curves; inactive means flat fitted curve, though single readings scatter.
Potency means the concentration at half of the fitted maximal effect.

A short description of the test: qHTS assay to identify small molecule antagonists of the estrogen receptor beta (ER-beta) signaling pathway - cell viability counter screen (AID 1259382). Further: nearly all actives have a fitted effect of over 55% in size. To be noted: ER-beta-UAS-bla HEK293T viability, CellTiter-Glo luminescence, 16 h; series mostly up to 92.4 µM; activity change, negative = cytotoxicity: at the top concentration. The text has this: U.S. Tox21 Program National Center for Advancing Translational Sciences [NCATS] NIH Chemical Genomics Center [NCGC] U.S. Environmental Protection Agency [EPA] National Institutes of Environmental Health Sciences [NIEHS] National Toxicology Program [NTP] U.S. Food and Drug Administration [FDA] Tox21 Assay Overview: Estrogen receptor (ER), a nuclear hormone receptor, plays an important role in development, metabolic homeostasis and reproduction. Two subtypes of ER, ER-alpha and ER-beta, have similar expression patterns with some uniqueness in both types. Endocrine disrupting chemicals (EDCs) and their interactions with steroid hormone receptors like ER causes disruption of normal endocrine function. To identify the compounds that inhibit ER signaling, an ER-beta-UAS-bla GripTite cell line (Life Technologies, Madison, WI, USA) containing a beta-lactamase reporter gene under the control of an UAS response element was used to screen Tox21 10K compound library. The cytotoxicity of the Tox21 compound library against the ER-beta-bla cell line was tested in parallel by measuring the cell viability using CellTiter-Glo assay in the same wells.
Tox21 Assay Protocol Summary: ER-beta-UAS-bla HEK293T cells were dispensed at 2,000 cells/4 uL of assay medium containing 2% charcoal stripped FBS per well into black wall/clear-bottom 1536-well plates using a Multidrop Combi (ThermoFisher Scientific, Waltham, MA) dispenser. After the assay plates were incubated at a 37C and 5% CO2 for 6 hr, 23 nL of compounds dissolved in DMSO, positive controls or DMSO only was transferred to the assay plate by a Pintool station (Kalypsys, San Diego, CA), followed by addition of 1 uL (1nM as final concentration) of 17-beta-estradiol (E2) in assay medium using a Flying Reagent Dispenser (FRD, Aurora Discovery, San Diego, CA). The plates were incubated at 37C and 5% CO2 for 16 hr. Then 1 uL of LiveBLAzer B/G FRET substrate was added using a Flying Reagent Dispenser, the plates were incubated at room temperature for 2 hours, and fluorescence intensity was measured by an Envision plate reader (PerkinElmer, Shelton, CT). For cell viability readout that measures cytotoxicity, 4 uL/well of CellTiter-Glo reagent was added into the assay plates using a FRD. After 30 min incubation at room temperature, the luminescence intensity in the plates was measured using a ViewLux (PerkinElmer) plate reader.
Regarding `O=[N+]([O-])c1ccc(O)c([N+](=O)[O-])c1`, the Potency entry is “inactive”.
The same measure, in the same setting: the same measure for `CNC(=O)N(C)c1nnc(C(C)(C)C)s1`: “inactive”; for `COP(=S)(OC)Oc1ccc([N+](=O)[O-])cc1`: “inactive”.
As to `CC1(C)C(C=C(Cl)Cl)C1C(=O)OC(C#N)c1cccc(Oc2ccccc2)c1` (stereo not given), the Potency result is “inactive”.
On the same count and under the same terms, under `N[C@@H](Cc1ccc(N(CCCl)CCCl)cc1)C(=O)O` stands “inactive”; under `O=c1oc2ccccc2c(O)c1C(CC(O)c1ccc(-c2ccc(Br)cc2)cc1)c1ccccc1` (stereo not given), “inactive”.
The same measure, in the same setting: under `COC(=O)c1sccc1S(=O)(=O)NC(=O)Nc1nc(C)nc(OC)n1` stands “inactive”.
Still for that read-out and setting: under `CCCCC(CC)COC(=O)Cl` (stereo not given) stands “inactive”; under `Cc1c(COC(=O)[C@@H]2[C@H](/C=C(\Cl)C(F)(F)F)C2(C)C)cccc1-c1ccccc1`, “inactive”; under `Clc1nc(Cl)nc(Cl)n1`, “inactive”.
Turning to `Oc1ccc(-c2ccccc2)cc1`, the Potency result is “inactive”.
With `Cc1ccc(N)c(N)c1`, the Potency entry is “inactive”.
Regarding `O=C(CCl)c1ccccc1`, the Potency result was “inactive”.
Same read-out and setting: under `Cc1ccccc1[N+](=O)[O-]` stands “inactive”; under `CCOc1cc(C=O)ccc1O`, “inactive”.
Consider `CC(C)=CC1C(C(=O)OCc2coc(Cc3ccccc3)c2)C1(C)C` (stereo not given), for which the “activity change, negative = cytotoxicity” value is -4.38% (inactive).
On to `COP(=O)(OC)OC`, for which the Potency result is “inactive”.
For the compound `CC(C)N(C(=O)SCC(Cl)=C(Cl)Cl)C(C)C`, the Potency entry was “inactive”.
With `NNC(=S)NN`, the Potency result was “inactive”.
Still for that read-out and setting: under `C=CCc1ccc2c(c1)OCO2` stands “inactive”.
As for `CCCCN(CC)c1c([N+](=O)[O-])cc(C(F)(F)F)cc1[N+](=O)[O-]`, the Potency result was “inactive”.
Take `Nc1ccc(-c2ccc(N)c(N)c2)cc1N`: the Potency result is “inactive”.
Same read-out and setting: the same measure for `CCN(CC)C(=O)/C(Cl)=C(\C)OP(=O)(OC)OC`: “inactive”; for `CCN(N=O)C(N)=O`: “inactive”.
On the same count and under the same terms, the same measure for `c1nc[nH]n1`: “inactive”; for `Nc1ccc(-c2ccccc2)cc1`: “inactive”.
Same read-out and setting: under `CC(C)Oc1cc(-n2nc(C(C)(C)C)oc2=O)c(Cl)cc1Cl` stands “inactive”; under `Nc1cccnc1`, “inactive”.
In the case of `Oc1cc(Cl)ccc1Cl`, the Potency entry was “inactive”.
Consider `c1cc(OCC2CO2)ccc1Cc1ccc(OCC2CO2)cc1` (stereo not given), for which the Potency was 48.8 µM (active) and inactive.
Same read-out and setting: under `CCCCCCCCCCCOC(=O)c1ccccc1C(=O)OCCCCCCCCCCC` stands “inactive”; under `O=P(O)(O)CCCl`, “inactive”; under `C=CCc1ccc(OC)cc1`, “inactive”.
Still for that read-out and setting: under `CC(C)(C)c1ccccc1O` stands “inactive”.
Consider `CCC(C)(c1ccc(O)cc1)c1ccc(O)cc1`, for which the Potency result was “inactive”.
In the case of `O=P(Oc1ccccc1)(Oc1ccccc1)Oc1ccccc1`, the “activity change, negative = cytotoxicity” value was -16.3% (inactive).
Regarding `Oc1c(Cl)c(Cl)c(Cl)c(Cl)c1Cl`, the Potency entry is “inactive”.
For `C=C(C)C(=O)OCC1CO1` (stereo not given), the Potency result was “inactive”.
Still for that read-out and setting: the same measure for `Cc1cc(Cl)ccc1OCCCC(=O)O`: “inactive”.
As to `CCCCNC(=O)n1c(NC(=O)OC)nc2ccccc21`, the “activity change, negative = cytotoxicity” value is 5.7% (inactive).
